# Experimental data as given in PubChem BioAssay AID1573 (National Center for Advancing Translational Sciences (NCATS), 2009).
# Inconclusive results are not listed. The source made the active and inactive calls. Calls come from the whole dose curve; as a rule, active = well fitted inhibition curve with a large enough effect; inconclusive = small, poorly fitted or top-dose-only effect; inactive = no such curve, though single readings can be large or run the other way.
# Biological target: Thyroid hormone receptor beta (Homo sapiens) (UniProt P10828)
# Test: Concentration Response Confirmation Assay for Inhibitors of the Interaction of Thyroid Hormone Receptor and Steroid Receptor Coregulator 2
# Details: TRb LBD + Texas Red SRC2 peptide, fluorescence polarization, 5 h; series mostly up to 92.2 µM
# Description: NIH Molecular Libraries Probe Production Network [MLPCN] NIH Chemical Genomics Center [NCGC] MLPCN Grant: DK058080 Assay Provider: R. Kip Guy, St. Jude Children's Research Hospital NCGC Assay Overview: Thyroid receptor (TR) regulates many homeostatic processes including basal metabolism, cardiovascular function, body weight, and lipid trafficking. TR modulators are potential therapeutics for obesity and hyperlipidemias but current thyroid analogs have undesirable side effects, particularly cardiac stimulation. To identify inhibitors that specifically prevent the interaction of TR with the steroid receptor coregulator 2 (SRC2), a fluorescence polarization assay was screened. This assay detects interaction of the ligand-binding domain of human TRb with a Texas Red labeled SRC2 peptide, corresponding to a 20 amino acid region of the nuclear receptor interaction domain (Arnold et al., 2006). Small molecule inhibitors that block the interaction of TR and SRC2 are detected by a decrease in fluorescence polarization. This assay is a confirmation assay for AID 1469. Arnold, L. A.; Estebanez-Perpina, E.; Togashi, M.; Shelat, A.; Ocasio, C. A.; McReynolds, A. C.; Nguyen, P.; Baxter, J. D.; Fletterick, R. J.; Webb, P.; Guy, R. K. A high-throughput screening method to identify small molecule inhibitors of thyroid hormone receptor coactivator binding. Sci STKE 2006, p 13.
# NCGC Assay Protocol Summary: For screening, 5 uL/well 0.6 uM TRb and 20 nM SRC2 Texas Red in protein buffer (20mM Tris hydrochloride, 100mM NaCl, 10% glycerol, 1mM EDTA, 0.01% NP-40, 1mM DTT, 1uM T3 and 5% DMSO) was dispensed into black solid 1536-well plates (Grenier) using a solenoid-based dispenser. Following transfer of 23 nL compound or DMSO vehicle by a pin tool, the plates were centrifuged 15 s at 1000 RPM and incubated 5 hr at ambient temperature. The plates were read by an Envision (Perkin Elmer) to detect fluorescence polarization of SRC2 Texas Red (555 nm excitation and 632 nm emission). Data were normalized to unbound (all components except TRb) and bound SRC2 Texas Red controls. In this assay, we provide % activity data for each concentration as well as potencies for the active compounds. Keywords: NIH Roadmap, MLPCN, MLI, MLSMR, qHTS, NCGC, qHTS, thyroid hormone receptor, steroid receptor coactivator, fluorescence polarization
# Chain of Thyroid hormone receptor beta (Homo sapiens) (P10828 whole entry, looked up): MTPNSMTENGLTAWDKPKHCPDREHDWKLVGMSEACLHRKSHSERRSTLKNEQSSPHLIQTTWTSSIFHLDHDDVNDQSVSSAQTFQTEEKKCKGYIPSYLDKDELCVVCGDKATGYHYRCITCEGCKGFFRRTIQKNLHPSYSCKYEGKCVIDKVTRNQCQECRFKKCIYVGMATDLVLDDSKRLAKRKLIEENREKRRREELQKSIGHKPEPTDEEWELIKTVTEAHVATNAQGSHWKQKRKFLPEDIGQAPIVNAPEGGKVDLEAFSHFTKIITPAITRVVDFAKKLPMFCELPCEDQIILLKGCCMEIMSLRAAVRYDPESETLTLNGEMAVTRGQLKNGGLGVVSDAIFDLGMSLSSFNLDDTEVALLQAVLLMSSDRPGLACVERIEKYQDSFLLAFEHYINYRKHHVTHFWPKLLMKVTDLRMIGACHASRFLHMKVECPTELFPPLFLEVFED
row,Compound,Potency
1,Cc1ccccc1Nc1cc2ccccc2c(=O)[nH]1,15.8 µM (active)
2,CCCCOc1ccc(C(=O)CCN2CCOCC2)cc1,5.01 µM (active)
